Experimental findings from PubChem BioAssay AID2685 (National Center for Advancing Translational Sciences (NCATS), 2010) are described below.

Structures are written as SMILES. Screen size: about 320,000 compounds; about 2,100 (0.66%) were called active. Another 53% or so got no clear call; they are omitted. Calls come from the whole dose curve; as a rule, active = well fitted inhibition curve with a large enough effect in the signal ratio, with a control signal flat (not every such curve was filed as active); inconclusive = small, poorly fitted or top-dose-only effect, or effect the other way, or a change in a side signal; inactive = flat fitted curve, though single readings scatter; the % refers to the signal ratio. The full list was thinned out, with actives kept by preference.
Potency is the fitted concentration of half-maximal effect.

The assay can be described thus: qHTS Assay for Lipid Storage Modulators in Drosophila S3 Cells.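 For cell number change: cells counted by Cell Tracker Red CMTPX staining in the red channel.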 For lipid storage change, negative = inhibition: % is set by controls: 0 for no effect and ±100 for the full control effect. As to conditions: BODIPY lipid droplet fluorescence, 18-24 h, cells fed with added oleic acid; cell number change: measured here: cell count max response; series mostly up to 46.1 µM; lipid storage change, negative = inhibition: at the top concentration. An outline of the steps:
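Drosophila S3 cells got compounds at several concentrations plus oleic acid (400 uM solution). Laser-scanning cytometry with 488 nm excitation read lipid droplets at 500-530 nm and cells at 575-640 nm. Percent activity was relative to 20 uM Triacsin C.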
On the technique in general: qHTS replaces the single test concentration by a dilution series.
As for `O=C(NCCN=C1NS(=O)(=O)c2ccccc21)c1ccncc1`, the outcome was inactive and the cell number change is -9.37%.
With `CC1CCCN(CCC(=O)c2ccc(Br)cc2)C1` (stereo not drawn), the “lipid storage change, negative = inhibition” value was 4.51% (inactive) and the cell number change came to -9.39%.
With `Cc1ccc(C)c(OCCC(=O)Nc2cccc(S(=O)(=O)N3CCCCC3)c2)c1`, the Potency is 7.31 µM (active) and the cell number change came to -9.88%.
As to `Cc1ccc(NC(=O)CSc2ccccc2NC(=O)c2cccc(Cl)c2)cc1Cl`, the “lipid storage change, negative = inhibition” value was -2.45% (inactive) and the cell number change came out at -1.09%.
In the same order, the values of `CC(C)C(=O)N1CCN(c2ccccc2NC(=O)c2ccc([N+](=O)[O-])o2)CC1` are -43.4% (inactive) and -10.5%.
In the case of `CCOC(=O)N1CCN(C(=O)c2ccc3c(=O)n(CCc4ccccc4)c(=O)[nH]c3c2)CC1`, the outcome was inactive.
In the case of `N#C/C(=C\c1cccnc1)C(=O)Nc1ccccc1`, the “lipid storage change, negative = inhibition” value was 16% (inactive) and the cell number change is -2.7%.
For `O=S(=O)(NCc1ccccc1Cl)c1ccc(-n2cccn2)cc1`, the Potency is 16.4 µM (active) and the cell number change turned out to be -0.567%.
As for `CCc1ccc(C(=O)NNC(=O)c2ccc(OCC(=O)N3CCOCC3)c(OC)c2)cc1`, the call was inactive and the cell number change turned out to be -13.6%.
Regarding `Cc1ccc(-n2ncc3c(=O)[nH]c(SCC(=O)N4CCCc5ccccc54)nc32)cc1`, the compound was called inactive.
As for `CC(=O)c1ccc(NC(=O)CSc2ccc3nnc(-c4cccnc4)n3n2)cc1`, the “lipid storage change, negative = inhibition” value was 3.23% (inactive) and the cell number change is 1.01%.
As to `COc1cccc2sc(NNC(=O)COc3ccccc3)nc12`, the cell number change came out at 5.71% and the lipid storage change, negative = inhibition was -1.29% [at 9.22 µM] (inactive).
The like results for `CN1CCN(c2ccc(NC(=O)c3ccc(-c4cccc([N+](=O)[O-])c4)o3)cc2)CC1` were, in that order, 17.7% and 17.2% (inactive).
The like results for `CCSc1nnc2nc3[nH]c4c(C)cccc4c3nn12` were, in that order, 0.802% and 3.26% (inactive).
Take `CCC(CC)NC(=O)Nc1ccc(C)cc1`: the “lipid storage change, negative = inhibition” value was 5.28% (inactive) and the cell number change was -11.1%.
On to `CC(C)(C)NC(=O)C1CCC(CNS(=O)(=O)c2cccc3nsnc23)CC1` (stereo not drawn), for which the Potency is 18.4 µM (active).
Consider `CCN(CC)S(=O)(=O)c1ccc(C(=O)NCCOC(=O)c2ccc(F)cc2F)cc1`, for which the Potency is 4.61 µM (active).
Turning to `CC(C)C(NS(=O)(=O)c1ccc2c3c(cccc13)C(=O)N2)C(=O)O` (stereo not drawn), the “lipid storage change, negative = inhibition” value is 6.99% (inactive) and the cell number change is 15.8%.
In the same order, the values of `CCOC(=O)CN1C(=O)SC(Nc2ccc(C)cc2)C1=O` (stereo not drawn) are 1.4% (inactive) and 0.723%.
In the case of `Cc1cccc(N2CCN(C(=O)CC(NC(=O)c3ccccc3Cl)c3ccccc3)CC2)c1C` (stereo not drawn), the Potency was 10.3 µM (active) and the cell number change is -1.65%.
For the compound `Cc1cc(C)c2[nH]c(=O)c(CN(C(=O)C3CCCO3)C3CCCC3)cc2c1` (stereo not drawn), the “lipid storage change, negative = inhibition” value is 3.45% (inactive) and the cell number change was 9.83%.
`O=C(CN1CCN(S(=O)(=O)c2ccccc2)CC1)Nc1ccc(Cl)c([N+](=O)[O-])c1`: the “lipid storage change, negative = inhibition” value was -3.05% (inactive) and the cell number change is 22%.
In the same order, the values of `COc1ccc(C(CCN(Cc2ccc(OC)c(OC)c2)C(C)=O)c2ccccc2)cc1` (stereo not drawn) are -11.8% (inactive) and -3.52%.
For `CN(C)c1nc(N(C)C)nc(N2CCCCC2)n1`, the “lipid storage change, negative = inhibition” value was 21% (inactive) and the cell number change came out at 10.3%.
Turning to `CCOC(=O)CNC(=O)CSc1nc(Cc2ccccc2)nc2ccccc12`, the Potency is 7.31 µM (active) and the cell number change was found to be -15.2%.
Turning to `COC(=O)c1ccc(/C=C/C(=O)O)cc1`, the “lipid storage change, negative = inhibition” value is 3.31% (inactive) and the cell number change is 2.73%.
The like results for `Cc1cc(C)c2nc(N(CCCN(C)C)C(=O)C3=COCCO3)sc2c1` were, in that order, -22.2% (inactive) and -20%.
In the case of `N/C(CCN1CCOCC1)=N/O`, the “lipid storage change, negative = inhibition” value was -0.675% (inactive) and the cell number change was -8.53%.
In the same order, the values of `c1ccc(-c2csc3ncnc(N4CCOCC4)c23)cc1` are -7.17% (inactive) and -6.12%.
As to `CN1CCN(CCCNC(=S)Nc2ccc(F)c(Cl)c2)CC1`, the “lipid storage change, negative = inhibition” value was 26.4% (inactive).
Take `O=C(NCc1ccco1)C1CCCN1C(=O)Nc1cccc(Cl)c1` (stereo not drawn): the “lipid storage change, negative = inhibition” value is 10.9% (inactive) and the cell number change turned out to be 3.19%.
In the same order, the values of `COc1ccc(S(=O)(=O)N2CCCCC2)cc1NCC(=O)Nc1ccc(C)cc1` are 11.5% (inactive) and -1.26%.
Regarding `CCc1ccc(C(=O)/C=C/c2ccc([N+](=O)[O-])o2)cc1`, the Potency was 1.3 µM (active) and the cell number change came to -21.1%.
Consider `COc1ccc(C(C)=O)cc1CSc1nnc(Nc2ccccc2)s1`, for which the Potency was 2.31 µM (active) and the cell number change turned out to be -8.23%.
The like results for `COc1cc(NC(=O)C2=CC(c3ccc(C)cc3)=NS(=O)(=O)N2C)cc(OC)c1OC` were, in that order, 1.46 µM (active) and -6.34%.
`CCOCCCNc1nc(-c2ccccc2)nc2ccccc12`: the Potency is 4.61 µM (active) and the cell number change came to 9.97%.
In the case of `CCCCC(C(=O)N/N=C/c1ccccn1)C(=O)N/N=C/c1ccccn1`, the “lipid storage change, negative = inhibition” value is 15.9% (inactive) and the cell number change was 2.01%.
The like results for `CN(C)CCOC(=O)c1ccc2c(c1)S(=O)(=O)c1ccccc1C2=O` were, in that order, 17.4% (inactive) and 0.995%.
The like results for `O=C(NC1CCS(=O)(=O)C1)c1cccc(Br)c1` (stereo not drawn) were, in that order, -8.87% (inactive) and -19.9%.
Regarding `COc1cc2c(cc1NC(=O)c1cccnc1)CCCC2`, the “lipid storage change, negative = inhibition” value was 13.4% (inactive) and the cell number change was -6.97%.
In the case of `CCCN1C(=O)c2ccc(C(=O)NC3=NCCS3)cc2C1=O`, the compound was called inactive.
Turning to `Cn1c(C(=O)NCc2ccccc2)cc2oc3ccccc3c21`, the result was inactive and the cell number change was 12.4%.
The like results for `CCC(=O)N/N=C/c1ccc(-c2ccc([N+](=O)[O-])cc2)o1` were, in that order, “inactive” and 3.62%.
In the same order, the values of `Cc1cc(-c2ccco2)n(CC(=O)O)n1` are “inactive” and -13.3%.
Take `CC(=O)C(Sc1ccc2nnc(-c3ccncc3)n2n1)C(C)=O`: the “lipid storage change, negative = inhibition” value is 10.9% (inactive) and the cell number change stood at 11%.
As to `CC(/C=N/NC(=O)c1nnn(-c2nonc2N)c1CN(C)C)=C\c1ccco1`, the “lipid storage change, negative = inhibition” value was 4.3% (inactive) and the cell number change is -0.367%.
In the same order, the values of `CCC(C)Sc1ccc(-c2nc3ccc(C)cn3c2NC2CCCCC2)cc1` (stereo not drawn) are 15.5% (inactive) and -1.01%.
